Test [1] can be described thus: qHTS assay to identify small molecule agonists of the TGF-beta/Smad signaling pathway (AID 1346859; active means well fitted activation curve with a large enough effect in the signal ratio in the repeat runs, not every such curve was filed as active; the % refers to the signal ratio; further: series mostly up to about 77 µM). A digest of the protocol:
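Read-out: fluorescence at 460 and 530 nm (405 nm excitation) after a 2 hr room-temperature incubation with beta-lactamase FRET substrate. SBE-bla HEK 293T cells had been treated with test compounds for 5 hr at 37 C.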
In general terms: In qHTS, concentration-response curves come from the screen itself.

Test [2] addresses Thyrotropin-releasing hormone receptor (Homo sapiens) (UniProt P34981). The test is described as follows: qHTS assay to identify small molecule antagonists of the thyrotropin-releasing hormone receptor (TRHR) signaling pathway (AID 1346877; active means well fitted inhibition curve with a large enough effect in the repeat runs, not every such curve was filed as active; further: series mostly up to about 51 µM). The procedure, abridged:
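HEK293/TRHR cells, 18 h, 37 °C; Ca2+ dye 2 h; cpd 5 min RT; TRH 1 nM final; fluorescence read 3 min, 1 s intervals; 15 concs, triplicate.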

Test [3] shares this target. Nature of the test: qHTS assay to identify small molecule agonists of the thyrotropin-releasing hormone receptor (TRHR) signaling pathway (AID 1346891; calls by dose curve;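 further: HEK293 cells expressing TRHR with calcium dye readout; series mostly up to about 58 µM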). The procedure, abridged: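 HEK293/TRHR cells, 1500 per well, 18 h 37 °C; Ca dye 2 h 37 °C; pin-tool compound addition (agonist mode); kinetic fluorescence 3 min, 1 s reads; 15 concentrations, triplicate.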
The nature of test [4]: Human pregnane X receptor (PXR) small molecule agonists, qHTS cell viability counter screen (AID 1346977). Further: nearly all actives have a fitted effect of over 50% in size. The procedure, abridged: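 Fluorescence read-out (CellTiter-Fluor) of viability in PXR-Luc HepG2 cells, multiplexed with the luciferase agonist read. Compounds in DMSO added after 5hr plating; 24hr total exposure at 37C, 5% CO2.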
A short description of test [5]: Caspase-3/7 induction in CHO-K1 cells by small molecules, qHTS cell viability counter screen (AID 1346979). Further: nearly all actives have a fitted effect of over 35% in size. The procedure, abridged:
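CHO-K1 wt, 1,500 cells/well; 5hr pre-incubation 37C/5% CO2; compound pin transfer (DMSO); 16hr exposure; CellTiter-Fluor added, 1hr, fluorescence read.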

The nature of test [6]: Caspase-3/7 induction in HepG2 cells by small molecules, qHTS cell viability counter screen (AID 1346981). Further: series mostly up to about 92 µM; nearly all actives have a fitted effect of over 30% in size. A digest of the protocol: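 Fluorescence read-out of live-cell protease activity (CellTiter-Fluor) after 1 hr with reagent. This was measured in the same wells as the caspase-3/7 luminescence, on HepG2 cells exposed to DMSO-dissolved compounds for 16 hr at 37 C.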
In test [7] the target is Nuclear receptor subfamily 1 group I member 2 (Homo sapiens) (UniProt O75469). The test is described as follows: Human pregnane X receptor (PXR) small molecule agonists, qHTS assay (AID 1346982). Further: nearly all actives have a fitted effect of over 35% in size. A digest of the protocol:
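HepG2 PXR-Luc reporter line, 5% charcoal-stripped FBS; 5 hr pre-incubation, compound (DMSO) 24 hr at 37 C/5% CO2; ONE-Glo 30 min RT; luminescence read-out.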

In test [8] the target is Cytochrome P450 2C19 (Homo sapiens) (UniProt P33261). Nature of the test: Cytochrome P450 Family 2 Subfamily C Member 19 (CYP2C19) small molecule antagonists: luciferase reporter qHTS assay (AID 1671197). Further: nearly all actives have a fitted effect of over 65% in size. Further: potency means the concentration at half of the fitted maximal effect. The procedure, abridged: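 Compounds were tested on CYP2C19 activity via proluciferin conversion to luciferin. The 37C, 1 h reaction followed NADPH addition; detection reagent stopped it.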
Chain of Cytochrome P450 2C19 (Homo sapiens) (P33261 whole entry, looked up): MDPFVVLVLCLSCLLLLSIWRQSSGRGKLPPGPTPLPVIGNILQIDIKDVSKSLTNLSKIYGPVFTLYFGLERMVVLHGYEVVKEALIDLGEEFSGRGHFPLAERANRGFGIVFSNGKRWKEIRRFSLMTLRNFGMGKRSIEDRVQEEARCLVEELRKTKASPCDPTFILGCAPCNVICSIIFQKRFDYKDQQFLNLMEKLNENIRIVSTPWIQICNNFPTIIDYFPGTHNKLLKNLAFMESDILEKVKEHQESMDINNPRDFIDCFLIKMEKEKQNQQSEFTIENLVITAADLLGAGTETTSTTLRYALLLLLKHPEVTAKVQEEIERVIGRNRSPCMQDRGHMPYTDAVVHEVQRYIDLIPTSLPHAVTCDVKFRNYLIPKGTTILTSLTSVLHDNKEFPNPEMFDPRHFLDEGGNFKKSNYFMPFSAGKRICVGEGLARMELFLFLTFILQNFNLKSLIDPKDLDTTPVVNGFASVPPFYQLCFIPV

Test [9] concerns the target Cytochrome P450 2C9 (Homo sapiens) (UniProt P11712). Nature of the test: Cytochrome P450 Family 2 Subfamily C Member 9 (CYP2C9) small molecule antagonists: luciferase reporter qHTS assay (AID 1671198). Further: nearly all actives have a fitted effect of over 50% in size. Further: potency means the concentration at half of the fitted maximal effect. The procedure, abridged:
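CYP2C9 activity was measured with a P450-Glo proluciferin substrate. Enzyme–substrate mix was held with compound for 10 min at room temperature, then NADPH regeneration solution was added for 1 h at 37C. Luciferin product was read as luminescence.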
On the technique in general: Reporter assays use an easily measured gene product as a stand-in for the process of interest.

For test [10], the target named is Cytochrome P450 1A2 (Homo sapiens) (UniProt P05177). Nature of the test: Cytochrome P450 Family 1 Subfamily A Member 2 (CYP1A2) small molecule antagonists: luciferase reporter qHTS assay (AID 1671199). Further: nearly all actives have a fitted effect of over 50% in size. Further: potency means the concentration at half of the fitted maximal effect. The procedure, abridged: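 Luminescence readout (relative luminescence units) after luciferin detection reagent, 20 min RT. Preceded by 1 h room-temperature CYP1A2 reaction with NADPH regeneration solution following 10 min compound preincubation with enzyme and proluciferin substrate. Furafylline positive control.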
Chain of Cytochrome P450 1A2 (Homo sapiens) (P05177 whole entry, looked up): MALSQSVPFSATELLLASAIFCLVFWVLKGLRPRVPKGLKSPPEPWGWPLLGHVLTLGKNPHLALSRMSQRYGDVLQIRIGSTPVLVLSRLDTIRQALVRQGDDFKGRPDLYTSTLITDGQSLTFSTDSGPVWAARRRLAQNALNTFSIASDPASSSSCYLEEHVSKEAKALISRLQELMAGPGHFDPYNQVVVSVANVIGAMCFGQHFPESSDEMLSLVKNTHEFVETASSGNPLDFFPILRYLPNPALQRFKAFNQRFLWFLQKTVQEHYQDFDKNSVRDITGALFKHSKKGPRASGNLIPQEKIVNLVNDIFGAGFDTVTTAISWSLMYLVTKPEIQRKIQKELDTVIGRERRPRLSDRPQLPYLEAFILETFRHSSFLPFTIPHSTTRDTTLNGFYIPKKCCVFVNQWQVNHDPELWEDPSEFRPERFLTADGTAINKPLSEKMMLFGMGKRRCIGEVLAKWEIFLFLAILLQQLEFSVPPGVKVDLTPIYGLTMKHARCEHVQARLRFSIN

The target in test [11] is Voltage-gated inwardly rectifying potassium channel KCNH2 (Homo sapiens) (UniProt Q12809). The test is described as follows: Human Ether-a-go-go-Related Gene (hERG) channel small molecule antagonists: fluorescence cell-based qHTS assay (AID 1671200).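 Further: hERG-expressing U2OS cells given a thallium stimulus after FluxOR II dye loading; series mostly up to about 77 µM; nearly all actives have a fitted effect of over 50% in size.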 A digest of the protocol:
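Read-out: thallium influx as a surrogate for potassium, tracked as fluorescence (480 nm ex/540 nm em) every second for 2 min after Stimulus Buffer addition in dye-loaded hERG-U2OS cells.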

The nature of test [12]: Caspase-3/7 induction in HepG2 cells by small molecules, qHTS assay (AID 1346978). Further: nearly all actives have a fitted effect of over 15% in size. The procedure, abridged: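 Wild-type HepG2 cells (2,000/well) were settled 5 h at 37 C, 5% CO2, then exposed to compounds in DMSO for 17 h. Caspase-3/7 activity was read by luminescence 30 min after adding Caspase-Glo 3/7 reagent at room temperature.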
The nature of test [13]: Caspase-3/7 induction in CHO-K1 cells by small molecules, qHTS assay (AID 1346980). Further: nearly all actives have a fitted effect of over 15% in size. The procedure, abridged: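 Wild-type cells were seeded at 1,500 per well and settled 5 hr at 37 C, 5% CO2, then exposed to DMSO-dissolved compounds for 17 hr. Caspase-Glo 3/7 reagent was added, and luminescence was read after 30min at room temperature.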
In test [14] the target is Cytochrome P450 2D6 (Homo sapiens) (UniProt P10635). The test is described as follows: Cytochrome P450 Family 2 Subfamily D Member 6 (CYP2D6) small molecule antagonists: luciferase reporter qHTS assay (AID 1671196). Further: nearly all actives have a fitted effect of over 50% in size. Further: potency means the concentration at half of the fitted maximal effect. The procedure, abridged: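 Luminogenic proluciferin substrate, CYP2D6 enzyme; 10 min RT preincubation with compound, NADPH regeneration system added, 1 h RT. Stop/detection reagent, 20 min RT, luminescence read (RLU). Signal proportional to CYP activity.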
Chain of Cytochrome P450 2D6 (Homo sapiens) (P10635 whole entry, looked up): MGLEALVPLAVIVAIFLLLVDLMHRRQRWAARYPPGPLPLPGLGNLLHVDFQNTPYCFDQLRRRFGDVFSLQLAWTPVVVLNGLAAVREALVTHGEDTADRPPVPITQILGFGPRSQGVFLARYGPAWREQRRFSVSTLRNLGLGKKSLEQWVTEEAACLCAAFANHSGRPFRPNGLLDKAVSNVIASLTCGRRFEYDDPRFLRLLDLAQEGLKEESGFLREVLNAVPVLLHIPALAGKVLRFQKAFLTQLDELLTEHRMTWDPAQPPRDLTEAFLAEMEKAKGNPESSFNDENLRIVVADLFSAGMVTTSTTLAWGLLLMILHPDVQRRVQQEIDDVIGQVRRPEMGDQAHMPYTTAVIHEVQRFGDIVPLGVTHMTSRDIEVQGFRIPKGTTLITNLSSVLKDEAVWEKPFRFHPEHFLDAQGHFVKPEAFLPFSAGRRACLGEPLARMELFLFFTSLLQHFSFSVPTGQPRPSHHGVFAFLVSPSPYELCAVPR

The target of test [15] is Cytochrome P450 3A4 (Homo sapiens) (UniProt P08684). Nature of the test: Cytochrome P450 Family 3 Subfamily A Member 4 (CYP3A4) small molecule antagonists: luciferase reporter qHTS assay (AID 1671201). A digest of the protocol:
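Luminescent readout (RLU) proportional to CYP3A4 activity, from luciferin generated off a proluciferin substrate. Enzyme–substrate mix plus compound 10 min at room temp, NADPH regeneration 1 h, detection reagent 20 min.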

Test [16] concerns the target Nuclear receptor subfamily 1 group I member 2 (Rattus norvegicus) (UniProt Q9R1A7). Nature of the test: Rat pregnane X receptor (rPXR) activation by small molecules, qHTS assay (AID 1346983). Further: nearly all actives have a fitted effect of over 20% in size. The following applies: rPXR luciferase reporter cells, One-Glo luminescence, 24 h; max activation: hits give high values. The procedure, abridged:
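Cell-based rPXR luciferase reporter assay, 2,000 cells per well, rested 5hr at 37 C before compound addition in DMSO, then 24 hr at 37 C. One-Glo reagent was added and luminescence read after 30 min at room temperature.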

The target of test [17] is Nuclear receptor subfamily 1 group I member 2 (Homo sapiens) (UniProt O75469). Nature of the test: CYP3A4 induction through human pregnane X receptor (PXR) by small molecules, qHTS assay (AID 1346984). Further: nearly all actives have a fitted effect of over 40% in size. A digest of the protocol:
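HepG2-derived DPX-2 line carrying PXR plus a CYP3A4-promoter luciferase reporter; cells plated 5 hr, compound-exposed 24 hr at 37C. CYP3A4 activity probed with 3uM (final) Luciferin-IPA for 3hr, then luciferase read after One-Glo.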

Test [18] has the same target. The test is described as follows: Human pregnane X receptor (PXR) activation by small molecules, qHTS assay (AID 1346985). Further: nearly all actives have a fitted effect of over 40% in size. The procedure, abridged:
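DPX-2 cells (HepG2 co-transfected with a PXR response element and a CYP3A4-promoter luciferase construct) were seeded at 2,000 per well, rested 5 hr at 37C, then exposed to DMSO-dissolved compounds for 24 hr. Activation was read as luciferase luminescence.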

Ten compounds from PubChem BioAssay (Tox21) can be followed below.

Values without a mark were called inactive. Results filed as inconclusive are left out. Calls of active or inactive are those of the source. Unless noted, the call rests on the fitted dose curve; in most records, active means well fitted curve in the direction sought with a large enough effect in the repeat runs; inconclusive means weak or mixed curves; inactive means no such curve, though single readings can be large; an effect the other way counts as inactive or inconclusive.
On the % scale 0 is the no-effect control and ±100 the full control effect.

Chain of Thyrotropin-releasing hormone receptor (Homo sapiens) (P34981 whole entry, looked up): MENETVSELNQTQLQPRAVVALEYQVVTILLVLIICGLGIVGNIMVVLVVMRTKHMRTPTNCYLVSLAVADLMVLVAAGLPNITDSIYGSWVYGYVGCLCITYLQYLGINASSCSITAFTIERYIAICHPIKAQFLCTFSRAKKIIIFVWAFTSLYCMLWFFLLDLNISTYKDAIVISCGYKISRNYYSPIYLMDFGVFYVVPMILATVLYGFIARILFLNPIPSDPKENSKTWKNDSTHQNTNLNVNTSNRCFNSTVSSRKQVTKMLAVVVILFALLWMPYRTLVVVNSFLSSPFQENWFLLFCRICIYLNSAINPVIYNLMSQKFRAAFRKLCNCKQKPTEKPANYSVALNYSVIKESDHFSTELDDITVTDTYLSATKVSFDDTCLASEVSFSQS
Chain of Cytochrome P450 3A4 (Homo sapiens) (P08684 whole entry, looked up): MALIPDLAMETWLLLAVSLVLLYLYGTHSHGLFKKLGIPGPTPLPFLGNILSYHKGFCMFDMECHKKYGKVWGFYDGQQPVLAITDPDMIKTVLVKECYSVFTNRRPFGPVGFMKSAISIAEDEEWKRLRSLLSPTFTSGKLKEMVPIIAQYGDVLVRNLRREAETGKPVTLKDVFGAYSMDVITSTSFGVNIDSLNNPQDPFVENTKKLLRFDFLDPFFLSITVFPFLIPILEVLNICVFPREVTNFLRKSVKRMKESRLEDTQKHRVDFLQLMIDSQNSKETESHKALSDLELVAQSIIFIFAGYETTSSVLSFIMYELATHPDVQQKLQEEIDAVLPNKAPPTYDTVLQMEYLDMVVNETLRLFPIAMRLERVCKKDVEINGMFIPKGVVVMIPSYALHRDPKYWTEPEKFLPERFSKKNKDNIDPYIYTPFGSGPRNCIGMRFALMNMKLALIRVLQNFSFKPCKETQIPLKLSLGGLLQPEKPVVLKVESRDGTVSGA
Chain of Nuclear receptor subfamily 1 group I member 2 (Homo sapiens) (O75469 whole entry, looked up): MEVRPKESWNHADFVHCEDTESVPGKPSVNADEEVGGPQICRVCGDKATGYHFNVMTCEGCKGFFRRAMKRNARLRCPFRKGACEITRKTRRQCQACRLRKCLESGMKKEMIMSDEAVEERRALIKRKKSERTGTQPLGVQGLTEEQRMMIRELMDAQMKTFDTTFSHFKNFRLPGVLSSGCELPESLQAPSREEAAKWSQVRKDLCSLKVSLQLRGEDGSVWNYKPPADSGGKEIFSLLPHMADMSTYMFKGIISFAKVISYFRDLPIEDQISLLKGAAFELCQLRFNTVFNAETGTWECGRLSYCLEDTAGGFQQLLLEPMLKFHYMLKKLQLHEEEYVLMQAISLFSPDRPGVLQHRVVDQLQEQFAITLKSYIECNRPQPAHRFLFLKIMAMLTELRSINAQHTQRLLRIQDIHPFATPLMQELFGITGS
Chain of Voltage-gated inwardly rectifying potassium channel KCNH2 (Homo sapiens) (Q12809 whole entry, looked up): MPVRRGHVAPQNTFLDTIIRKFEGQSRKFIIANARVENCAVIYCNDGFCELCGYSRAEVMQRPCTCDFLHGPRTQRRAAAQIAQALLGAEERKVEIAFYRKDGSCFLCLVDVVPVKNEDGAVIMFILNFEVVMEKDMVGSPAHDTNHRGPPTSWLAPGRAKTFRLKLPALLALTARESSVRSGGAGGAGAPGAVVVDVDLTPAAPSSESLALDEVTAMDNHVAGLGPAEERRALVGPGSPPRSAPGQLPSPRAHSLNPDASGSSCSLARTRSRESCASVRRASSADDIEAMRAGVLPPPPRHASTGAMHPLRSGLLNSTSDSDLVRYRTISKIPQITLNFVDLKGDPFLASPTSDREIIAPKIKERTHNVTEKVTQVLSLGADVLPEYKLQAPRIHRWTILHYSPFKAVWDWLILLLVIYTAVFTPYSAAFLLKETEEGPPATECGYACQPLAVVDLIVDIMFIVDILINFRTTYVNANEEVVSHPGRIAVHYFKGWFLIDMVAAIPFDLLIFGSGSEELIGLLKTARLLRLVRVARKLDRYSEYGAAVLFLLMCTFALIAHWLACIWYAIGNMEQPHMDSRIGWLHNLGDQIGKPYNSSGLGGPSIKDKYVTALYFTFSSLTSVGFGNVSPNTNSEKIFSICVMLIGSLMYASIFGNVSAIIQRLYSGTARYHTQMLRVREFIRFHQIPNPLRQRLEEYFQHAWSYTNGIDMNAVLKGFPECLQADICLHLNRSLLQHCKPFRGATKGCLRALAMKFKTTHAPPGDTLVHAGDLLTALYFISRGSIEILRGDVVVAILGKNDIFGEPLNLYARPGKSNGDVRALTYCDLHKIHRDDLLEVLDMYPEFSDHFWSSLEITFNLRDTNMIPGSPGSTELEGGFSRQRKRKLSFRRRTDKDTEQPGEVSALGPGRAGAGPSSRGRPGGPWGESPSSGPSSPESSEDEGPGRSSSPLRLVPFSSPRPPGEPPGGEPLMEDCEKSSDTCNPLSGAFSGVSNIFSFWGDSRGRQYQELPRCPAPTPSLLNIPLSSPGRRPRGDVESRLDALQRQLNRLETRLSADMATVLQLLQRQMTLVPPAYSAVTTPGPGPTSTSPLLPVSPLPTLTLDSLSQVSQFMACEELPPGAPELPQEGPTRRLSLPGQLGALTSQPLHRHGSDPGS
Chain of Cytochrome P450 2C9 (Homo sapiens) (P11712 whole entry, looked up): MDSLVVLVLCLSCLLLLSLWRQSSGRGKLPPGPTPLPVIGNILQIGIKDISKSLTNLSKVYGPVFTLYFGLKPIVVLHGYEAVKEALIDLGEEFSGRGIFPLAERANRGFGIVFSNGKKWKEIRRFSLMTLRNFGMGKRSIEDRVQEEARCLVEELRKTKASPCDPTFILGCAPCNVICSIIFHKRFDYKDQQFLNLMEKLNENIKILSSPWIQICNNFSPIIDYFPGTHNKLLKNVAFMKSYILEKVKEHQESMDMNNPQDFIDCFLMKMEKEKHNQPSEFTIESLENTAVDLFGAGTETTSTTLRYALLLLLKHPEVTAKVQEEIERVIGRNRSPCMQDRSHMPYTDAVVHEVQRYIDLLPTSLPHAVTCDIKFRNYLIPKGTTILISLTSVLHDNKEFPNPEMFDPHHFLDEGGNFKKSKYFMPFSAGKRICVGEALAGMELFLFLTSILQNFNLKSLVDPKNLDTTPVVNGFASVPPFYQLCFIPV
Chain of Nuclear receptor subfamily 1 group I member 2 (Rattus norvegicus) (Q9R1A7 whole entry, looked up): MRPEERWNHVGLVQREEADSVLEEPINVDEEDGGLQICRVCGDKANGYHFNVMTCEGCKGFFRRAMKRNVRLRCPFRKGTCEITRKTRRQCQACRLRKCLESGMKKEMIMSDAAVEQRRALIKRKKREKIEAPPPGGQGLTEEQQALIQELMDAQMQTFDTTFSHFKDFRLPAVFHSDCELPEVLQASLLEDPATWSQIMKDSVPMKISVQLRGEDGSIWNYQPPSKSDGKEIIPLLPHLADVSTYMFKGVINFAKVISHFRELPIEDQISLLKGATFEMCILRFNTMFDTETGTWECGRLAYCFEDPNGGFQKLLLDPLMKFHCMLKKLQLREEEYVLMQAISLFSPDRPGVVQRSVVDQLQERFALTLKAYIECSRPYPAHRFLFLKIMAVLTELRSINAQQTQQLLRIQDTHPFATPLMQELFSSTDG

With `COc1cc(S(N)(=O)=O)cc(C(=O)O)c1OC`, the result in test [1], in test [2], in [4] and in test [6] was inactive. In addition, the Potency result in [3], in [5], in test [7], in test [8], in test [9] and in test [10] was “inactive” throughout. In addition, in [11], the Potency result was “inactive”.
As to `O=C1CCCc2c(O)cccc21`, the outcome in [1], in test [4], in test [12], in test [13] and in test [6] was inactive. The Potency entry in test [5], in test [7], in test [14], in [9], in test [11] and in [15] was “inactive” throughout. Also, the Potency in [10] is 34.7 µM (active).
As to `O=C1Nc2ccccc2C1=O`, the outcome in test [1], in [2], in test [4], in test [13] and in test [6] was inactive. Further, the Potency result in [3], in [7], in test [9], in [11] and in [15] was “inactive” in each case. The Potency in test [10] was 39.6 µM (active).
As for `Cc1cc(=O)oc2cc(O[C@@H]3SC[C@@H](O)[C@H](O)[C@H]3O)ccc12`, the compound was called inactive in test [1], in test [4], in [12], in test [13] and in test [6]. The Potency entry in test [5], in test [7], in test [14], in test [8], in test [9] and in test [10] was “inactive” in each case. Further, in [11], the Potency entry is “inactive”.
Turning to `Cc1ccc(N)nc1`, the compound was classed as inactive in test [1], in test [4], in test [12], in test [13] and in test [6]. In addition, the Potency entry in test [5], in test [7], in [8], in test [9], in test [11] and in test [15] was “inactive” throughout.
As for `CC(C)c1cc(C(C)C)cc(C(C)C)c1`, the compound was classed as inactive in test [1], in test [2], in test [4] and in [13]. Moreover, the Potency result in test [3], in test [5], in test [7], in test [14], in [8] and in [9] was “inactive” throughout. Besides, in test [10], the Potency result was “inactive”.
For the compound `CCC(C)SSC(C)CC` (stereo not drawn), the compound was classed as inactive in test [1], in test [2], in test [4], in test [13] and in [6]. For the same compound, the Potency entry in test [3], in [5], in test [8], in test [9], in test [11] and in [15] was “inactive” in each case. Moreover, in test [14], the Potency was 31.7 µM (active).
Consider `CN1C(CCl)Nc2cc(Cl)c(S(N)(=O)=O)cc2S1(=O)=O` (stereo not drawn), for which the call in test [1], in test [4], in test [12], in test [13], in [6] and in test [17] was inactive. Moreover, the compound was classed as inactive in test [18]. For the same compound, the Potency entry in [5], in test [7], in test [14], in [8], in test [9] and in [10] was “inactive” throughout. The Potency result in test [11] was “inactive”. Besides, in test [16], the max activation is -9.91%.
On to `CCNC(=O)C(C)OC(=O)Nc1ccccc1` (stereo not drawn), for which the call in [1], in test [2], in test [4], in test [13] and in test [6] was inactive. In addition, the Potency result in test [3], in test [7], in test [14], in test [11] and in test [15] was “inactive” throughout. For the same compound, the Potency in test [8] is 79.6 µM (active); in test [9] it was 35.6 µM (active); in [10], 35.6 µM (active).
Turning to `CC(=O)Nc1ccc(OCCOCCOc2ccc(NC(C)=O)cc2)cc1`, the result in test [1], in test [4], in test [12], in test [13], in test [6] and in [17] was inactive. Also, in test [18], the result was inactive. In addition, the Potency entry in test [5], in test [7], in test [10], in test [11] and in test [15] was “inactive” throughout. For the same compound, the max activation in [16] is -0.187%. Moreover, the Potency was 17.4 µM (active) in test [8] and 5.49 µM (active) in test [9].
